From PubChem BioAssay (NCATS)
Records with an inconclusive call do not appear. Where a call stands in place of a potency, no number is given. Activity calls are given as the source filed them. Calls follow the shape of the dose curve; as a rule, active = well fitted inhibition curve with a large enough effect; inconclusive = small, poorly fitted or top-dose-only effect; inactive = flat fitted curve, though single readings scatter.

What follows are molecules tested against Dual specificity protein kinase CLK4 (Homo sapiens) (UniProt Q9HAZ1) (assay: qHTS Assay for Inhibitors of CDC-like Kinase 4 (ADP-FP Assay) (AID 1795; also: nearly all actives have a fitted effect of over 60% in size)). Details: Transcreener ADP fluorescence polarization; series mostly up to 50 µM.
In short: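 Kinase activity was followed as ADP output, converted from fluorescence polarization with a calibration curve. Reactions ran one hour at low ATP (1 uM) with RS peptide substrate.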
Potency is read from the fitted curve at half-maximal effect.

Chain of Dual specificity protein kinase CLK4 (Homo sapiens) (Q9HAZ1 whole entry, looked up): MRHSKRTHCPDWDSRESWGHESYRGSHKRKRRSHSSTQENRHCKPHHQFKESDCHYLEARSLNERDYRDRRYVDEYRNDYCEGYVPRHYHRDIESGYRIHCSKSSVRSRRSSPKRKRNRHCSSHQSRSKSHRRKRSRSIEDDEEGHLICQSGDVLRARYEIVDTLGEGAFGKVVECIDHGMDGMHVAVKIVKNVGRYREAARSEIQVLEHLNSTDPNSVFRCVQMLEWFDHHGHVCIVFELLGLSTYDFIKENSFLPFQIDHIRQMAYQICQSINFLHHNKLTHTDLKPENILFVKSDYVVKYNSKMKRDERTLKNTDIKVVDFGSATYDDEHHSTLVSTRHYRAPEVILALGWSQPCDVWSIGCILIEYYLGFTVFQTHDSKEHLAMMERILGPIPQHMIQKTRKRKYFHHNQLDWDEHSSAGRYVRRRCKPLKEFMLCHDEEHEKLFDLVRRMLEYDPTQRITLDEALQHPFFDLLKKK

With `CN(C)C(=O)c1ccc(-c2nccc(N(C)Cc3ccco3)n2)cc1` as the molecule, how does the Potency read?
The Potency was “inactive”.

With `CS(=O)(=O)Nc1cccc(-c2cc(NCc3cccs3)ncn2)c1` as the molecule, how does the Potency read?
The Potency was 12.6 µM (active).

With `COc1ccc(-c2nc3cnc(OC)nc3n(C)c2=O)cc1` as the molecule, how does the Potency read?
Its Potency is “inactive”.

How did the Potency turn out when `c1ccc(CNc2ncncc2-c2cccnc2)cc1` was run?
Its Potency is “inactive”.

How did the Potency turn out when `CN(C)c1ncc2nc(-c3cccs3)c(=O)n(-c3ccccc3)c2n1` was run?
Its Potency is “inactive”.

Which Potency does the source give for `Cn1c(=O)c(-c2ccc(Cl)cc2)nc2cnc(OCc3ccccc3)nc21` here?
The Potency was “inactive”.

Which Potency does the source give for `COc1cccc(Cn2c(=O)c(-c3ccc(Cl)cc3)nc3cnc(N4CCN(C)CC4)nc32)c1` here?
Its Potency is “inactive”.

How did the Potency turn out when `COc1cccc(Cn2c(=O)c(CCc3ccccc3)nc3cncnc32)c1` was run?
Its Potency is “inactive”.

For `Cn1c(=O)c(-c2ccccc2)nc2cnc(Nc3ccccc3)nc21`, which Potency is on record?
Its Potency is “inactive”.

How did the Potency turn out when `COc1ncc2ncc(=O)n(C3CC3)c2n1` was run?
Its Potency is “inactive”.

For `Cc1cnc(CNc2cc(-c3ccccc3C(F)(F)F)ncn2)cn1`, which Potency is on record?
Its Potency is “inactive”.

With `CN(C)C(=O)c1ccc(-c2cncnc2NCc2cccnc2)cc1` as the molecule, how does the Potency read?
Its Potency is “inactive”.

Which Potency does the source give for `COc1ncc2nc(-c3ccc(F)cc3)c(=O)n(CCc3ccccc3)c2n1` here?
The Potency was “inactive”.

With `N#Cc1cccc(-c2nccc(-n3ccnc3)n2)c1` as the molecule, how does the Potency read?
The Potency was 12.6 µM (active).

`O=c1c(-c2ccccc2)nc2cnc(Oc3cccc(Cl)c3)nc2n1C1CC1` was tested. Which Potency did it give?
The Potency was “inactive”.

With `CNc1nc(-c2cccnc2)nc2ccccc12` as the molecule, how does the Potency read?
The Potency was 3.98 µM (active).

With `Cn1cc(-c2nc3cnc(Oc4ccccc4)nc3n(Cc3cccs3)c2=O)c2ccccc21` as the molecule, how does the Potency read?
The Potency was “inactive”.

Which Potency does the source give for `COc1cccc(Cn2c(=O)c(-c3ccc(Cl)cc3)nc3cnc(OC)nc32)c1` here?
Its Potency is “inactive”.
